Shown are actives, neighbours in structure and some others; about 2.3% of the full set was active somewhere.
MCL1-BIM inh – disrupts human MCL1 binding to BIM-BH3 peptide; inhibition, % at 10.9 µM; GST-MCL1 / FITC-Bim-BH3 fluorescence polarization; hit rate 0.68% among 320,000; AID 2057;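 active = inhibition above the mean inhibition of all tested compounds plus 3 SD, set per campaign, cut at about 40% in these data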;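 note: 0% = DMSO wells and 100% = unlabeled Bim-BH3 peptide control; higher means more loss of mP so more displacement of Bim peptide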
BCLXL inh – Bcl-xL (human) inhibition | hit rate 0.7% among 320,000 | Q07817 | AID 2129 | GST-Bcl-xL / FITC-Bim BH3 peptide fluorescence polarization | inhibition, % at 10.9 µM;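 active = inhibition above the mean of all tested compounds plus 3 SD, cutoff set per campaign, cut at about 30% in these data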;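 note: 0% = DMSO wells and 100% = unlabeled Bim-BH3 peptide competitor; inhibitors lower millipolarization by displacing the labeled peptide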
Target sequence (Q07817 whole entry, looked up): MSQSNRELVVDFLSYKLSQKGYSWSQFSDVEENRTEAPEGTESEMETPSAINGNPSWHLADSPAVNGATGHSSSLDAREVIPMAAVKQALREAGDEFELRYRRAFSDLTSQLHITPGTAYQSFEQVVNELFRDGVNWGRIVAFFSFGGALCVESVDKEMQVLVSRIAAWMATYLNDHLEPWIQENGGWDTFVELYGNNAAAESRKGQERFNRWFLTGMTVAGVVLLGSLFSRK
Mcl-1 Bim block – disrupts Bim peptide binding to human Mcl-1 | Q07820 | Bead-based flow cytometry, Bim peptide-Mcl-1 binding | inhibition, % at 10 µM | hit rate 0.1% among 190,000 | AID 1009; in the data active = inhibition above about 40%;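 note: 0% = no compound tracer wells and 100% = peptide blocker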
GLD-1 TGE inh – GLD-1-TGE RNA interaction inhibition (C. elegans); Q17339; purified GLD-1 + fluorescein TGE RNA, fluorescence polarization; inhibition, % at 5.96 µM; hit rate 0.44% among 320,000; AID 2280;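 active = percent inhibition above a per-plate cutoff, the plate mean of test compounds plus 3 SD, cut at about 30% in these data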;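 note: 0% = DMSO wells with GLD-1 and probe and 100% = wells lacking GLD-1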
Target sequence (Q17339 whole entry, looked up): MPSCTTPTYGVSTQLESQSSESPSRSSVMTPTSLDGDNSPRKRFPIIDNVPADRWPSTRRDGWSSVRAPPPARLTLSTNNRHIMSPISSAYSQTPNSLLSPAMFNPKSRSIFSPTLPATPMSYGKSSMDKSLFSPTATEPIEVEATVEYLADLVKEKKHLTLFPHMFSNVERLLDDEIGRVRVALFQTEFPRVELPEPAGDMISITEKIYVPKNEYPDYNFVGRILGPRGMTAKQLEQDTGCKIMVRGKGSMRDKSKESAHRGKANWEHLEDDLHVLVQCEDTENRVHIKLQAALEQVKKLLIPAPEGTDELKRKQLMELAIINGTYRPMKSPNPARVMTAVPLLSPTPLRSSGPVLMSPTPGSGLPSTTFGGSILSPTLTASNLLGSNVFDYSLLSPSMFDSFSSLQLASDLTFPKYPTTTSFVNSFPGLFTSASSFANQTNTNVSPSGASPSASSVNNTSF
Mcl1 Noxa PPI – Mcl-1/Noxa interaction inhibition. Q07820. TR-FRET Mcl-1/Noxa peptide binding, 2 h. inhibition, % at 21.7 µM. hit rate 1.5% among 220,000. AID 1022;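 active = compounds that cut the protein-peptide binding signal by more than 50% relative to plate controls in a single-dose test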;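 note: His-tagged Mcl-1 with rhodamine Noxa BH3 peptide and terbium anti-His antibody; 0% = Mcl-1 plus Noxa peptide wells and 100% = peptide-only wells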
Mcl1 Bid PPI – Mcl-1/Bid interaction inhibition. hit rate 0.97% among 220,000. inhibition, % at 21.7 µM. TR-FRET Mcl-1/Bid-Dy647 peptide binding, 1536-well. Q07820;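 active = compounds that cut the binding signal by more than half at the single screening dose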;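 note: His-tagged Mcl-1 with europium anti-His antibody binding Bid BH3 peptide; 0% = Mcl-1 plus peptide wells and 100% = peptide-only wells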
The depositor's hits bear a star; . = not tested or not shown.

SMILES	MCL1-BIM inh	BCLXL inh	Mcl-1 Bim block	GLD-1 TGE inh	Mcl1 Noxa PPI	Mcl1 Bid PPI
CN(C)C1=NC[C@H](Cc2ccccc2)N1CC1CCC(C(C)(C)C)CC1 (stereo partly drawn)	-2.7	3.2	.	-3.8	.	.
Cc1c(-n2c(O)c(C3=c4ccccc4=NC3=O)sc2=S)c(=O)n(-c2ccccc2)n1C	16.3	14.3	-1.0	1.6	52.9*	31.7
CC1CC(C)CN(S(=O)(=O)c2ccc3c(c2)NC(=O)C(C)C(=O)N3)C1 (stereo not drawn)	-2.8	1.7	.	-1.9	.	.
C#CCOCCOCCOCCNc1nc(N2CCN(C(=O)[C@H](CCCCN)n3cc(C(N)CO)nn3)CC2)nc(N2CCN(C(=O)[C@H](CCC(=O)O)n3cc(C(N)CC(C)C)nn3)CC2)n1 (stereo partly drawn)	.	.	.	.	14.6	13.4
Nc1cccnc1Sc1cc(Cl)c(Cl)cc1Cl	0.4	4.3	-3.0	7.5	87.8*	19.5
CC(=O)Nc1ccc(-c2csc(NC(=O)c3ccc(C)o3)n2)cc1	-3.1	-3.4	-4.0	-2.8	.	-2.5
CC(C)c1ccc(OCC(=O)NC2=NCCS2)cc1	1.2	3.2	0.0	-1.7	7.5	-17.1
COc1ccccc1C(=O)Nc1ccnn1C1CCN(C2CCSCC2)CC1	41.6*	42.2*	.	19.6	.	.
COc1c(C)cc(Br)cc1C(=O)Nc1ccc(S(N)(=O)=O)cc1	-0.7	-1.4	44.0*	4.7	6.6	-30.5
CCOC(=O)c1c(CSc2ccc(C)cc2)n(C)c2cc(Br)c(O)c(CN(C)C)c12	2.9	8.7	2.0	0.5	85.7*	26.7
COC(=O)c1cccc(NC(=O)c2ccc3c(c2)C(=O)N(Cc2cccnc2)C3=O)c1C	12.4	2.4	.	2.5	.	.
CCCCN(C(=O)CSc1nnc(-c2ccc(OC)cc2)n1C(C)C)c1c(N)n(Cc2ccccc2)c(=O)[nH]c1=O	-11.1	0.9	-5.0	-1.5	61.8*	3.8
CCOC(=O)C1=c2/c(=C/c3ccncc3)c(N)c(C(=O)OC)n2C(=O)C(c2ccncc2)S1 (stereo not drawn)	-9.2	2.4	3.0	-2.6	30.2	62.4*
CCN(CC)C(=O)Cn1cc(C(=O)C(=O)N(CC)C2CCCCC2)c2ccccc21	-4.9	-1.2	.	4.3	.	.
O=C(CN1CCN(Cc2ccccc2)C1=O)NCc1ccc(Cl)cc1	0.6	3.8	-2.0	-0.5	-14.9	-33.4
CCCCc1cc(=O)oc2cc(OCC(=O)NCC3CCC(C(=O)O)CC3)ccc12 (stereo not drawn)	1.1	4.3	.	1.6	.	.
CCCCN(C)C1=CC2=CC(=C(C#N)C#N)CCC2CC1 (stereo not drawn)	18.0	38.6*	.	14.8	1.6	-30.5
O=Nc1c(-c2cccc([N+](=O)[O-])c2)nc2ncccn12	8.0	3.8	.	-4.1	54.7*	-5.5
COc1cc(CCCN2CCNC[C@@H]2Cc2ccc(O)cc2)cc(OC)c1OC	3.7	2.8	.	6.3	.	.
O=C(O)c1cc([N+](=O)[O-])ccc1NCc1ccccn1	23.1	30.6*	.	16.2	.	.
O=C1/C(=C\c2ccc(O)cc2)SC(=S)N1c1cccnc1	11.7	7.5	0.0	-25.1	73.1*	6.5
O=C(COC(=O)c1ccc(O)cc1)NC1CCCCCC1	-3.7	-1.6	.	-0.4	.	.
COc1ccc(S(=O)(=O)NC(C)C(=O)NCCN2CCOCC2)cc1Cl (stereo not drawn)	-1.8	2.4	.	1.9	.	.
CN(C)c1ccc(/C=C/C=C2/SC(=S)N(c3ccccc3)C2=O)cc1	22.4	36.1*	22.0	-25.1	-4.0	-22.4
NC(=O)NC(CC(=O)NCCc1ccc(S(N)(=O)=O)cc1)c1ccc(Cl)cc1 (stereo not drawn)	-3.6	-3.3	.	-3.1	3.2	83.6*
SMILES	MCL1-BIM inh	BCLXL inh	Mcl-1 Bim block	GLD-1 TGE inh	Mcl1 Noxa PPI	Mcl1 Bid PPI
COCc1cc(=O)n2[nH]c(N)nc2n1	11.3	3.9	.	6.6	6.4	-33.1
O=C(NCCNC(=O)c1cccnc1)c1ccc(Br)cc1	7.0	4.6	.	4.5	.	.
C=CCn1c(SCC(=O)Nc2sccc2C(N)=O)nc2ccc(Cl)cc2c1=O	8.4	3.0	-3.0	11.7	29.7	60.8*
CCCCc1nnc(NC(=O)Cc2ccc(S(=O)(=O)N3CCOCC3)s2)s1	2.1	6.4	.	15.5	.	.
CCCCN(C)S(=O)(=O)c1ccc(C(=O)N=c2sc3cc(NC(C)=O)ccc3n2C)cc1	-0.2	4.0	-29.0	-5.4	28.6	69.7*
O=C1NN(c2ccc(F)c(Cl)c2)C(=O)/C1=C\c1cccc(OC(=O)c2cccs2)c1	13.3	15.2	-1.0	0.7	94.0*	45.4
O=c1cc(-c2ccc([N+](=O)[O-])cc2)nc2cc(-c3ccc(F)cc3)[nH]n12	6.8	9.4	0.0	7.6	64.6*	-46.4
COc1ccc(NC(=O)CS(=O)c2ccc(Br)cc2)cc1 (stereo not drawn)	5.5	1.3	.	2.7	.	.
Cc1ccsc1C(=O)NNC(=O)c1cccc(S(=O)(=O)N2CCCC2)c1	-8.1	3.0	.	4.8	.	.
C(=N\N1CCN(Cc2cccc3ccccc23)CC1)/c1cccnc1	-6.5	-4.1	0.0	6.5	-8.9	57.9*
Cc1cc(Br)ccc1SCC(=O)OCC(=O)NCc1ccco1	31.2	6.4	.	4.9	54.6*	-26.1
CCc1ccc2c(CN(CC)Cc3nc4ccccc4c(=O)[nH]3)cc(=O)oc2c1	-1.6	-0.6	-1.0	8.0	-1.3	89.6*
COC(=O)c1c(C)[nH]c(C(C)=O)c1C	7.7	5.8	-3.0	3.5	8.1	0.8
Cc1cc(NC(=O)COC(=O)C2=COCCO2)c([N+](=O)[O-])cc1C	2.8	42.3*	-6.0	1.5	18.0	-19.5
CC(C)=C1Cc2ccccc2C1=O	0.5	0.0	2.0	-1.2	-2.5	-41.5
Cc1c(NC(=S)NC(NC(=O)C(C)C)C(Cl)(Cl)Cl)c(=O)n(-c2ccccc2)n1C (stereo not drawn)	6.4	3.4	-3.0	-4.9	2.5	95.8*
O=C(NCc1cccc(Cl)c1)c1cnccn1	45.8*	44.6*	-3.0	25.1	22.8	-10.1
CCC(CC)C(=O)Nc1cccc(S(=O)(=O)c2cccc(NC(=O)C(CC)CC)c2)c1	-2.1	-1.5	44.0*	7.7	2.4	-14.9
COc1ccccc1N1C(=N)S/C(=C\c2ccc(-c3ccccc3C(=O)O)o2)C1=O	-8.5	-3.1	2.0	-25.1	52.5*	-27.1
COC(=O)CCC(=O)OC1(C)C(=O)C2=CN(CCc3ccccn3)C(c3ccc(OC)cc3)=CC2=C(Br)C1=O (stereo not drawn)	40.0*	36.5*	.	30.4	.	.
Cc1ccc(OCC(=O)NNc2c3ccccc3nc3ccccc23)cc1	2.7	5.3	1.0	2.0	50.6*	62.2*
C[C@H](NC(=O)C1CCN(S(=O)(=O)c2ccccc2)CC1)C(=O)NCc1ccccn1	2.9	6.2	.	3.4	.	.
CN1CCCC1CCNc1ccc2sc3ccccc3c(=O)c2c1 (stereo not drawn)	30.7	32.9*	.	38.5*	.	.
CC(C)(C)NC(=O)c1ccc(C(=O)NC(C)(C)C)cc1	.	.	.	.	9.8	8.8
